# Laboratory results taken from PubChem BioAssay (NCI).
# Where “and” joins values, the source holds several entries; their conditions need not be identical. Equal values may be shown once. Compounds without any hit were thinned out: in the full panel of roughly 79,000, 15% have a hit. Calls of active or inactive are those of the source. Rule as the data show it: active = growth inhibition above about 70%; inactive = the rest.
# Test: NCI Yeast Anticancer Drug Screen. Data for the sgs1 mgt1 strain (AID 161);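 also: 0% = growth of cultures given vehicle only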
# Settings: S. cerevisiae sgs1 mgt1 strain, at 50.0 µM, active compounds read high
# Summary of the method: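 Inhibition of yeast growth, normalised to vehicle-treated controls, is reported for a strain bearing genetic alterations in DNA damage repair.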
row,Structure (SMILES),growth inhibition
1,O=C(O)c1cc[c]([Hg][S]c2ncnc3nc[nH]c23)cc1,98.6% (active)
2,CCCCCCCC[As](=O)(O)CCCCCCCC,20.9% (inactive)
3,C=CP(=O)(OCCCl)OCCCl,2.3% (inactive)
4,Cc1cc(N(CCCl)CCCl)ccc1CN1CCCN(Cc2ccc(N(CCCl)CCCl)cc2C)C1c1cc(O)cc(Br)c1,35.4% (inactive)
5,C[N+](C)(C)CCNP(=O)(Oc1ccccc1)c1ccccc1 (centres undefined),-22.5% (inactive)
6,C/C=C/CC1(c2ccccc2)C(=O)NC(=S)NC1=O,6.3% (inactive)
7,CCOC(=O)C(Cc1ccc(N(CCCl)CCCl)cc1)NC(=O)CNC(C)=O (centres undefined),14.7% (inactive)
8,CC(C(=O)O)C(Br)C(=O)O (centres undefined),1.7% (inactive)
9,CC(NC1=NCCO1)c1cccs1 (centres undefined),-20.1% (inactive)

# Test: NCI Yeast Anticancer Drug Screen. Data for the cln2 rad14 strain (AID 165);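 also: 0% = growth equal to vehicle treated cultures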
# Settings: S. cerevisiae cln2 rad14 strain, at 50.0 µM, active compounds read high
# Summary of the method: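 The screen exposed genetically defined yeast (cln2 rad14) to test compounds and scored growth inhibition relative to vehicle-treated controls.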
row,Structure (SMILES),growth inhibition
1,CC1(c2ccccc2)CCC(=O)NC1=O (centres undefined),32.5% (inactive)
2,C(#Cc1ccccc1)c1ccccc1.[C-]#[O+].[C-]#[O+].[C-]#[O+].[C-]#[O+].[C-]#[O+].[C-]#[O+].[Co].[Co],-3.55% (inactive)
3,CCN1CCC(OC(=O)c2ccccc2)(c2nccc3ccccc23)CC1,9.05% (inactive)
4,COC(=O)c1ccccc1NP(=O)(O)Oc1ccccc1 (tested in a mixture with another compound),-32.5% (inactive)
5,O=C1NN(c2ccccc2)C(=O)C1c1ccccc1 (centres undefined),9.75% (inactive)
6,COc1ccc2c3c1OC1C(C)(O)C(O)CC4C(C2)N(C)CCC341 (centres undefined),9.3% (inactive)
7,CN1CCc2c([nH]c3ccccc23)C1,17.2% (inactive)
8,CC(C)C1CN1CC(O)Cn1ccnc1[N+](=O)[O-] (centres undefined),0% (inactive)
9,O=C(Oc1cc(Cl)c(S(=O)(=O)F)cc1Cl)c1ccccc1Cl,86.8% (active)
10,COC(=O)C1(C(=O)OC)Cc2ccc(C)cc2C2=C1C(=O)c1ccccc1C2=O,7.55% (inactive)
11,CCC1=C(CC2NCCc3cc(OC)c(OC)cc32)CC2c3ccccc3CCN2C1 (centres undefined),-9.75% (inactive)
12,NP(=S)(Oc1ccc(Cl)cc1)Oc1ccc(Cl)cc1,60.7% (inactive)
13,O=C1/C(=C\c2ccccc2)N2CCC1CC2,-70.6% (inactive)
14,NC(C(=O)[O-])C(=O)[O-].NC1CCCCC1N.[Pt+4],-31.6% (inactive)
15,CN(C)CCN=C(N)N[N+](=O)[O-],-96.4% (inactive)
16,CC(C)CCC1(CC[N+](C)(C)C)C(=O)NC(=O)NC1=O,-29.2% (inactive)
17,CC1(C)OC2(C)CCC1C(O)C2N1CCCCC1 (centres undefined),0.75% (inactive)
18,CCOC(=O)/C(=C\c1ccc(OC)cc1)[Se]c1ccccc1,13.8% (inactive)
19,CC1=CC(=O)CC2(C)CCC(C(C)CC(=O)CC(C)C)CC12OO (centres undefined),91.8% (active) and 91.7% (active)
20,CC1(C)N=C(c2ccccc2)C2(c3ccccc3)N1C2(C)C (centres undefined),-0.3% (inactive)

row,Structure (SMILES),growth inhibition
1,C[N+](C)=c1nc(N2CCc3ccccc3C2)ss1,-19.4% (inactive)
2,C[C@@H]1C[C@@]2(O[C@@H]2C)C(=O)O[C@@H]2CCN3CC=C(COC(=O)[C@]1(C)O)[C@H]23,13.3% (inactive)
3,O=C(CS(=O)(=O)O)Nc1ccccc1,14.7% (inactive)
4,C[CH2][Sn]1([CH2]C)[O]C(=O)[O][Sn]([CH2]C)([CH2]C)[O]1,-5.05% (inactive)
5,O=C(OCCOCCOC(=O)C(Cl)(Cl)Cl)C(Cl)(Cl)Cl,39.2% (inactive)
6,CC(C)(C)[SH+]CC[SH+]C(C)(C)C.[C-]#[O+].[C-]#[O+].[C-]#[O+].[C-]#[O+].[Cr],-4.4% (inactive)
7,COC(=O)C1=C(C)N2CCCOC2(C)C(C(=O)OC)C1c1cccc(Cl)c1 (centres undefined),29.1% (inactive)
8,O=C(O)C(C(=O)O)P(=S)(S)c1ccccc1 (centres undefined),1.15% (inactive)
9,C[P+](CCl)(CCl)CCl,-7.3% (inactive)
10,S=C(SSC(=S)N(Cc1ccccc1)Cc1ccccc1)N(Cc1ccccc1)Cc1ccccc1,-14.3% (inactive)
11,C[CH2][Sn](/[CH]=C/C=C/OC)([CH2]C)[CH2]C,16.8% (inactive)
12,O=C(O)c1cc[c]([Hg][S]c2ncnc3nc[nH]c23)cc1,98.2% (active)
13,CCCCCCCC[As](=O)(O)CCCCCCCC,-6.85% (inactive)
14,C=CP(=O)(OCCCl)OCCCl,18.1% (inactive)
15,Cc1cc(N(CCCl)CCCl)ccc1CN1CCCN(Cc2ccc(N(CCCl)CCCl)cc2C)C1c1cc(O)cc(Br)c1,-2.55% (inactive)
16,C[N+](C)(C)CCNP(=O)(Oc1ccccc1)c1ccccc1 (centres undefined),1.35% (inactive)
17,C/C=C/CC1(c2ccccc2)C(=O)NC(=S)NC1=O,-42.3% (inactive)
18,CCOC(=O)C(Cc1ccc(N(CCCl)CCCl)cc1)NC(=O)CNC(C)=O (centres undefined),1.45% (inactive)
19,CC(C(=O)O)C(Br)C(=O)O (centres undefined),3.55% (inactive)
20,CC(NC1=NCCO1)c1cccs1 (centres undefined),25.9% (inactive)
